Inconclusive results are not listed. Entries that show only a call come without a potency. Calls of active or inactive are those of the source. Calls come from the whole dose curve; as a rule, active = well fitted inhibition curve with a large enough effect in the repeat runs; inconclusive = weak or mixed curves; inactive = no such curve, though single readings can be large or run the other way.
target: Cytochrome P450 2D6 (Homo sapiens) (UniProt P10635); assay: Cytochrome P450 Family 2 Subfamily D Member 6 (CYP2D6) small molecule antagonists: luciferase reporter qHTS assay (AID 1671196); settings: P450-Glo CYP2D6 enzyme assay, luciferin luminescence, 1 h; series mostly up to 115 µM; note: nearly all actives have a fitted effect of over 50% in size
Method in brief: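 Room-temperature luminescent CYP2D6 activity assay: compound preincubated 10 min with enzyme–substrate mix, NADPH-initiated reaction 1 h, detection reagent 20 min before reading.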
Potency is the fitted concentration of half-maximal effect.

Sequence of Cytochrome P450 2D6 (Homo sapiens) (P10635 whole entry, looked up): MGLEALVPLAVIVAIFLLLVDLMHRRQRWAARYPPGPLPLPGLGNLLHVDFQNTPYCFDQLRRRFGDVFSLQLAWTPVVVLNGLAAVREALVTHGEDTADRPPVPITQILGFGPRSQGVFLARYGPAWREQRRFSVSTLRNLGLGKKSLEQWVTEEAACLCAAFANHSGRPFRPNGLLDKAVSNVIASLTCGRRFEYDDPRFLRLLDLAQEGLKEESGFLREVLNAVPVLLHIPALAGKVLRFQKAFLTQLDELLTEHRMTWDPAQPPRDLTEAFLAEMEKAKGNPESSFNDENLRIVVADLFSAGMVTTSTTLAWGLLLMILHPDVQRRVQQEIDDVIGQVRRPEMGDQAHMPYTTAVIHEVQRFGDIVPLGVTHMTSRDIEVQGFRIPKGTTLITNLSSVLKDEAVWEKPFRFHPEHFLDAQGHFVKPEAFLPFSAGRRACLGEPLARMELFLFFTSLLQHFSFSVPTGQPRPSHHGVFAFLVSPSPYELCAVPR

Row | SMILES | Potency
1 | O=C(O)c1ccc2[nH]cc(CCCCN3CC=C(c4ccccc4)CC3)c2c1 | 12.3 µM (active)
2 | O=[N+]([O-])c1cc(Cl)c(Cl)c(Cl)c1 | inactive
3 | CCN(Cc1ccc(Cl)nc1)/C(=C/[N+](=O)[O-])NC | inactive
4 | C[N+](C)=CCl | inactive
5 | CCC(C)(C)c1cc(-n2nc3ccccc3n2)c(O)c(C(C)(C)CC)c1 | 25.6 µM (active)
6 | OCCSCSCCO | inactive
7 | ClCCCN1CCN(c2cccc(Cl)c2)CC1 | 0.977 µM (active)
8 | C=C(C)CN(CC)c1c([N+](=O)[O-])cc(C(F)(F)F)cc1[N+](=O)[O-] | inactive
9 | CC(C)[N+](=O)[O-] | inactive
10 | Cc1cccc(C#N)c1 | inactive
11 | COC(=O)c1ccccc1S(=O)(=O)NC(=O)N(C)c1nc(C)nc(OC)n1 | inactive
12 | CC(C)(C)C(=O)C(Oc1ccc(Cl)cc1)n1cncn1 (stereo not given) | inactive
13 | CN1C(=S)CN=C(c2ccccc2)c2cc(Cl)ccc21 | inactive
14 | O=NN1CCN(N=O)CC1 | inactive
15 | O=C(O)c1cccc(Cl)c1 | inactive
16 | O=CNC(N1CCN(C(NC=O)C(Cl)(Cl)Cl)CC1)C(Cl)(Cl)Cl (stereo not given) | 31.7 µM (active)
17 | Cc1ncc2n1-c1ccc(Cl)cc1C(c1ccccc1F)=NC2 | inactive

Row | SMILES | Potency
18 | CCOC(=O)CP(=O)(OCC)OCC | inactive
19 | COC(=O)C(c1ccccc1)C1CCCCN1 (stereo not given) | 22.5 µM (active)
20 | COC(=O)C(C)Oc1ccc(Oc2ccc(Cl)cc2Cl)cc1 (stereo not given) | inactive
21 | CC(C)CC(N(C)C)C1(c2ccc(Cl)cc2)CCC1 (stereo not given) | 4.36 µM (active)
22 | CCCCc1ccc(O)cc1 | inactive
23 | C[C@@H]1CN(C2CCC(C#N)(c3ccc(F)cc3)CC2)CC[C@]1(C(=O)O)c1ccccc1 (stereo not given in full) | 1.55 µM (active)
24 | COc1cc(OC)nc(Oc2cccc(Oc3nc(OC)cc(OC)n3)c2C(=O)O)n1 | inactive
25 | N#CCNCC#N | inactive
26 | CCNc1nc(NC(C)C)nc(OC)n1 | inactive
27 | Cc1cnc[nH]1 | 34.2 µM (active)
28 | CC(Oc1ccc(Oc2ncc(C(F)(F)F)cc2Cl)cc1)C(=O)O (stereo not given) | 71 µM (active)
29 | CN(N=O)C(N)=O | inactive
30 | NC1=NC(=O)C(c2ccccc2)O1 (stereo not given) | inactive
31 | OC(Cn1cncn1)(c1ccc(F)cc1)c1ccccc1F (stereo not given) | 35.6 µM (active)
32 | ClC(Cl)Br | inactive
33 | CCC#N | inactive

target: Cytochrome P450 2C19 (Homo sapiens) (UniProt P33261); assay: Cytochrome P450 Family 2 Subfamily C Member 19 (CYP2C19) small molecule antagonists: luciferase reporter qHTS assay (AID 1671197); settings: P450-Glo CYP2C19 enzyme, luciferin luminescence, 1 h; series mostly up to 115 µM; note: nearly all actives have a fitted effect of over 65% in size
Method in brief: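 Compounds were tested on CYP2C19 activity via proluciferin conversion to luciferin. The 37C, 1 h reaction followed NADPH addition; detection reagent stopped it.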

Sequence of Cytochrome P450 2C19 (Homo sapiens) (P33261 whole entry, looked up): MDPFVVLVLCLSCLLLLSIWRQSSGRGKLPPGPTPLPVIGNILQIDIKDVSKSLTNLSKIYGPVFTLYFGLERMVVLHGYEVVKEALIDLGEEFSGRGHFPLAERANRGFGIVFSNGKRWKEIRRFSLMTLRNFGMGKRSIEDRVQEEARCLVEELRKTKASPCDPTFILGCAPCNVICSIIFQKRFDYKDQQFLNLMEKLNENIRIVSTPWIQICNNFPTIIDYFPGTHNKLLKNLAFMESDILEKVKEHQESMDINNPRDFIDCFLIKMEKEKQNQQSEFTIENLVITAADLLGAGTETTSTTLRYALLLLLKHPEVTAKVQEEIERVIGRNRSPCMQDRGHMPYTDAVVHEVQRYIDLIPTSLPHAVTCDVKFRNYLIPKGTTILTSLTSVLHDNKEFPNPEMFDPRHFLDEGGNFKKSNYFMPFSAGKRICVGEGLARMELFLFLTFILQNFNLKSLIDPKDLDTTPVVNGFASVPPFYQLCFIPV

Row | SMILES | Potency
34 | CCS(=O)(=O)C(C)(C)S(=O)(=O)CC | inactive
35 | O=C(O)c1ccc2[nH]cc(CCCCN3CC=C(c4ccccc4)CC3)c2c1 | inactive
36 | O=[N+]([O-])c1cc(Cl)c(Cl)c(Cl)c1 | inactive
37 | CCN(Cc1ccc(Cl)nc1)/C(=C/[N+](=O)[O-])NC | inactive
38 | C[N+](C)=CCl | inactive
39 | CCC(C)(C)c1cc(-n2nc3ccccc3n2)c(O)c(C(C)(C)CC)c1 | 20.3 µM (active)
40 | OCCSCSCCO | inactive
41 | ClCCCN1CCN(c2cccc(Cl)c2)CC1 | 8.71 µM (active)
42 | C=C(C)CN(CC)c1c([N+](=O)[O-])cc(C(F)(F)F)cc1[N+](=O)[O-] | 28.3 µM (active)
43 | Cc1cccc(C#N)c1 | inactive
44 | CC(C)(C)C(=O)C(Oc1ccc(Cl)cc1)n1cncn1 (stereo not given) | 3.17 µM (active)
45 | CN1C(=S)CN=C(c2ccccc2)c2cc(Cl)ccc21 | 21.9 µM (active)
46 | O=NN1CCN(N=O)CC1 | inactive
47 | O=C(O)c1cccc(Cl)c1 | inactive
48 | O=CNC(N1CCN(C(NC=O)C(Cl)(Cl)Cl)CC1)C(Cl)(Cl)Cl (stereo not given) | 7.96 µM (active)
49 | Cc1ncc2n1-c1ccc(Cl)cc1C(c1ccccc1F)=NC2 | 15.5 µM (active)

Row | SMILES | Potency
50 | CCOC(=O)CP(=O)(OCC)OCC | inactive
51 | COC(=O)C(C)Oc1ccc(Oc2ccc(Cl)cc2Cl)cc1 (stereo not given) | 5.64 µM (active)
52 | C[C@H]1CCC[C@H](O)CCCCCc2cc(O)cc(O)c2C(=O)O1 | 22.6 µM (active)
53 | CC(C)CC(N(C)C)C1(c2ccc(Cl)cc2)CCC1 (stereo not given) | 9.77 µM (active)
54 | C[C@@H]1CN(C2CCC(C#N)(c3ccc(F)cc3)CC2)CC[C@]1(C(=O)O)c1ccccc1 (stereo not given in full) | inactive
55 | COc1cc(OC)nc(Oc2cccc(Oc3nc(OC)cc(OC)n3)c2C(=O)O)n1 | inactive
56 | N#CCNCC#N | inactive
57 | CCNc1nc(NC(C)C)nc(OC)n1 | 25.2 µM (active)
58 | Cc1cnc[nH]1 | inactive
59 | COc1cc2c(cc1OC)[C@@]13CCN4CC5=CCO[C@H]6CC(=O)N2[C@H]1[C@H]6[C@H]5C[C@H]43 | inactive
60 | CCC1(c2ccccc2)C(=O)NC(=O)NC1=O | inactive
61 | CN(N=O)C(N)=O | inactive
62 | NC1=NC(=O)C(c2ccccc2)O1 (stereo not given) | inactive
63 | OC(Cn1cncn1)(c1ccc(F)cc1)c1ccccc1F (stereo not given) | 2 µM (active)
64 | ClC(Cl)Br | inactive

target: Cytochrome P450 2C9 (Homo sapiens) (UniProt P11712); assay: Cytochrome P450 Family 2 Subfamily C Member 9 (CYP2C9) small molecule antagonists: luciferase reporter qHTS assay (AID 1671198); settings: P450-Glo CYP2C9 enzyme assay, luciferin luminescence; series mostly up to 115 µM; note: nearly all actives have a fitted effect of over 50% in size
Method in brief: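 Enzyme-substrate mix preincubated with compound 10 min at room temperature; reaction started with NADPH regeneration solution, 1 h 37C. Luminescent luciferin product read after 20 min detection reagent.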

Sequence of Cytochrome P450 2C9 (Homo sapiens) (P11712 whole entry, looked up): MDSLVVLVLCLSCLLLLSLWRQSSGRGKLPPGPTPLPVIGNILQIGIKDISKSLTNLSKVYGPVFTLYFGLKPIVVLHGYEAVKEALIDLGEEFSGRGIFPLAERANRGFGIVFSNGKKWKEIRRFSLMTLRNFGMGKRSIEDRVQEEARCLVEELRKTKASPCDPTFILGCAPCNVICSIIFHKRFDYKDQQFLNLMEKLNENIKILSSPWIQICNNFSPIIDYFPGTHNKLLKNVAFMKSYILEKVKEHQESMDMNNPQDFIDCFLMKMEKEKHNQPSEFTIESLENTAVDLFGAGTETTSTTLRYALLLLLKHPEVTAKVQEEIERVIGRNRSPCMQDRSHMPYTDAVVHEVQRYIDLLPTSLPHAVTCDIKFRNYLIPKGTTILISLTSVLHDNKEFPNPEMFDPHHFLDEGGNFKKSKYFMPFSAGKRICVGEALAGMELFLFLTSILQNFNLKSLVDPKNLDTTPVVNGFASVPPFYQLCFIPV

Row | SMILES | Potency
65 | CCS(=O)(=O)C(C)(C)S(=O)(=O)CC | inactive
66 | O=C(O)c1ccc2[nH]cc(CCCCN3CC=C(c4ccccc4)CC3)c2c1 | inactive
67 | O=[N+]([O-])c1cc(Cl)c(Cl)c(Cl)c1 | inactive
68 | CCN(Cc1ccc(Cl)nc1)/C(=C/[N+](=O)[O-])NC | inactive
69 | C[N+](C)=CCl | inactive
70 | OCCSCSCCO | inactive
71 | C=C(C)CN(CC)c1c([N+](=O)[O-])cc(C(F)(F)F)cc1[N+](=O)[O-] | 31.7 µM (active)
72 | CC(C)[N+](=O)[O-] | inactive
73 | Cc1cccc(C#N)c1 | inactive
74 | COC(=O)c1ccccc1S(=O)(=O)NC(=O)N(C)c1nc(C)nc(OC)n1 | inactive
75 | CC(C)(C)C(=O)C(Oc1ccc(Cl)cc1)n1cncn1 (stereo not given) | 12.6 µM (active)
76 | CN1C(=S)CN=C(c2ccccc2)c2cc(Cl)ccc21 | 17.4 µM (active)
77 | O=NN1CCN(N=O)CC1 | inactive
78 | O=CNC(N1CCN(C(NC=O)C(Cl)(Cl)Cl)CC1)C(Cl)(Cl)Cl (stereo not given) | 35.6 µM (active)
79 | Cc1ncc2n1-c1ccc(Cl)cc1C(c1ccccc1F)=NC2 | 17.4 µM (active)
80 | CCOC(=O)CP(=O)(OCC)OCC | inactive

Row | SMILES | Potency
81 | COC(=O)C(C)Oc1ccc(Oc2ccc(Cl)cc2Cl)cc1 (stereo not given) | 31.7 µM (active)
82 | C[C@H]1CCC[C@H](O)CCCCCc2cc(O)cc(O)c2C(=O)O1 | 31.9 µM (active)
83 | CC(C)CC(N(C)C)C1(c2ccc(Cl)cc2)CCC1 (stereo not given) | inactive
84 | C[C@@H]1CN(C2CCC(C#N)(c3ccc(F)cc3)CC2)CC[C@]1(C(=O)O)c1ccccc1 (stereo not given in full) | inactive
85 | COc1cc(OC)nc(Oc2cccc(Oc3nc(OC)cc(OC)n3)c2C(=O)O)n1 | inactive
86 | N#CCNCC#N | inactive
87 | CCNc1nc(NC(C)C)nc(OC)n1 | inactive
88 | COc1cc2c(cc1OC)[C@@]13CCN4CC5=CCO[C@H]6CC(=O)N2[C@H]1[C@H]6[C@H]5C[C@H]43 | inactive
89 | CCC1(c2ccccc2)C(=O)NC(=O)NC1=O | inactive
90 | CC(Oc1ccc(Oc2ncc(C(F)(F)F)cc2Cl)cc1)C(=O)O (stereo not given) | 35.6 µM (active)
91 | CN(N=O)C(N)=O | inactive
92 | NC1=NC(=O)C(c2ccccc2)O1 (stereo not given) | inactive
93 | OC(Cn1cncn1)(c1ccc(F)cc1)c1ccccc1F (stereo not given) | 0.796 µM (active)
94 | ClC(Cl)Br | inactive
95 | CCC#N | inactive

From PubChem BioAssay (Tox21)
